Test results published in PubChem BioAssay (NCATS).
Inconclusive results are not listed. Entries that show only a call come without a potency. Activity calls are given as the source filed them. Calls come from the whole dose curve; as a rule, active = well fitted cell-killing curve with a large enough effect; inconclusive = small, poorly fitted or top-dose-only effect, or effect the other way; inactive = no such curve, though single readings can be large or run the other way.

Assay: Cell Viability - LYMP2-004 (AID 966);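 note: cells exposed to compound for 24 h; nearly all actives have a fitted effect of over 65% in size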
Conditions: LYMP2-004 lymphoblastoid cell viability, qHTS; series mostly up to 92.2 µM
From the text: NIH Chemical Genomics Center [NCGC]
NIH Molecular Libraries Screening Centers Network [MLSCN]
National Institutes of Environmental Health Sciences [NIEHS]
National Toxicology Program [NTP]
We have developed a 1536-well cell-based assay for quantitative high throughput screening (qHTS) against a number of cell lines to determine in vitro cytotoxicity of small molecules. This particular assay uses a human lymphoblastoid cell line (LYMP2-004) purchased from Coriell Institute for Medical Research.
NCGC Assay Protocol Summary:
The CellTiter-Glo luminescent cell viability assay (Promega) is a homogeneous method to measure the number of viable cells in culture. The end point readout of this assay is based on quantitation of intracellular ATP, an indicator of metabolic activity, using the luciferase reaction. Luciferase catalyzes the oxidation of beetle Luciferin to oxyluciferin and light in the presence of ATP. The luminescent signal is proportional to amount of ATP present.
Using the CellTiter-Glo luminescent cell viability assay, the amount of cellular ATP was measured in the lymphoblastoid cell line with complete culture medium following compound treatment for 24 hours. The assay was performed in opaque white Kalypsys 1536-well plates. In the screen, tetraoctylammonium bromide was used as positive control. Library compounds were measured for their ability to cause acute toxicity in the cell line, as reflected by a decrease in intracellular ATP levels, in a concentration-dependent manner. […] AC50 values were determined from concentration-response data modeled with the standard Hill equation.
qHTS protocol for CellTiter Glo lymphoblastoid cellular assay
[Step] [Parameter] [Value] [Description]
1. Reagent; 5 uL; 2500 lymphoblastoid cells/well
2. Time; 5 hr; 37 C incubation
4. Controls; 23 nL; Tetraoctylammonium bromide 6.4pM to 92 uM
5. Time; 24 hr; 37 C incubation
6. Reagent; 5 uL; CellTiter Glo reagent
7. Time; 30 min; Room Temperature
8. Detection; Luminescence; Viewlux plate reader
Keywords: cell viability, cytotoxicity, lymphoblastoid cell line, luminescence, NTPHTS, NTPHTS_NCGC, NIEHS, DSSTox, MLSMR, MLSCN, NIH Roadmap, qHTS, NCGC
Potency is the fitted concentration of half-maximal effect.

For `CC(O)COC(C)(C)C` (stereo not given), which Potency is on record?
The Potency was “inactive”.

For `CCCCCCCCCCCCOCC1CO1` (stereo not given), which Potency is on record?
Its Potency is “inactive”.

Which Potency does the source give for `CC(C)C=O` here?
The Potency was “inactive”.

With `O=[N+]([O-])c1cc(C(F)(F)F)ccc1Cl` as the compound, how does the Potency read?
Its Potency is “inactive”.

With `FB(F)F` as the compound, how does the Potency read?
Its Potency is “inactive”.

Which Potency does the source give for `C1CCOC1` here?
Its Potency is “inactive”.

With `CC(C)(C)OC=O` as the compound, how does the Potency read?
Its Potency is “inactive”.

Which Potency does the source give for `O=C(O)c1cccc([N+](=O)[O-])c1` here?
The Potency was “inactive”.

For `CC#N`, which Potency is on record?
The Potency was “inactive”.

Which Potency does the source give for `Cc1ccccc1C#N` here?
The Potency was “inactive”.

Which Potency does the source give for `O=[N+]([O-])c1cccc(Cl)c1` here?
Its Potency is “inactive”.

With `CC1=C(/C=C/C(C)=C/C=C/C(C)=C\C=O)C(C)(C)CCC1` as the compound, how does the Potency read?
Its Potency is 31.6 µM (active).

For `O=Cc1ccc(Cl)cc1`, which Potency is on record?
Its Potency is “inactive”.

With `Cc1ccc([N+](=O)[O-])c(N)c1` as the compound, how does the Potency read?
The Potency was “inactive”.

For `BrC(Br)C(Br)Br`, which Potency is on record?
Its Potency is “inactive”.

Which Potency does the source give for `Nc1ccc([N+](=O)[O-])c(N)c1` here?
Its Potency is “inactive”.

Which Potency does the source give for `ClCCl` here?
The Potency was “inactive”.

With `Cc1c(N)cccc1N` as the compound, how does the Potency read?
Its Potency is “inactive”.

For `Clc1cc(Cl)cc(Cl)c1`, which Potency is on record?
Its Potency is “inactive”.

For `FC(F)(F)c1ccccc1Cl`, which Potency is on record?
Its Potency is “inactive”.

Which Potency does the source give for `CSCCC=O` here?
The Potency was “inactive”.

With `CCC(C)(C)OC` as the compound, how does the Potency read?
The Potency was “inactive”.

With `O=C1CCCCC1` as the compound, how does the Potency read?
The Potency was “inactive”.

With `C=C(C)C(=O)OCC(C)C` as the compound, how does the Potency read?
Its Potency is “inactive”.

Which Potency does the source give for `Nc1ccc(Cl)cc1[N+](=O)[O-]` here?
The Potency was “inactive”.

For `CC/C=C1/OC(=O)c2ccccc21`, which Potency is on record?
Its Potency is “inactive”.

With `C/C(C=O)=C/c1ccccc1` as the compound, how does the Potency read?
Its Potency is “inactive”.

With `CCC(C)(C)C(=O)O` as the compound, how does the Potency read?
Its Potency is “inactive”.

For `CC/C=C/C#N`, which Potency is on record?
Its Potency is “inactive”.

For `C=CCOC(=O)COCCC(C)C`, which Potency is on record?
The Potency was “inactive”.

Which Potency does the source give for `CC1(N)CCC(C(C)(C)N)CC1` (stereo not given) here?
Its Potency is “inactive”.

Which Potency does the source give for `CC(=O)Nc1ccc(C)cc1` here?
The Potency was “inactive”.

With `Cc1cc([N+](=O)[O-])ccc1N` as the compound, how does the Potency read?
Its Potency is “inactive”.

With `CC(C=O)Cc1ccc(C(C)(C)C)cc1` (stereo not given) as the compound, how does the Potency read?
Its Potency is “inactive”.

Which Potency does the source give for `CCNc1cc(O)ccc1C` here?
The Potency was “inactive”.

With `CCCCCCO` as the compound, how does the Potency read?
The Potency was “inactive”.

With `C=CCOC(=O)CCCCCCCC` as the compound, how does the Potency read?
Its Potency is “inactive”.

For `CCOC(=O)OCC`, which Potency is on record?
Its Potency is “inactive”.

For `CC(=O)CCc1ccccc1`, which Potency is on record?
The Potency was “inactive”.

Which Potency does the source give for `CC(C)CO` here?
Its Potency is “inactive”.
